# From PubChem BioAssay AID2284362 (EPA ToxCast)
# Inconclusive results are not listed. Active and inactive are the calls of the source. Rule for the calls: active = hit-call score of the fitted dose curve at least 0.9, where 1 is the maximum; inconclusive = response in the unintended direction; inactive = score below 0.9.
# Assay: CCTE_Mundy_HCI_iCellGABA_NOG_NeuriteCount: CCTE's Neurite Outgrowth Assay in iCellGABA cells for Neurite Count, Mundy Lab
# Description: CCTE_Mundy_HCI_iCellGABA_NOG is a multiplexed, cell-based-readout assay that uses iCell GABANeurons from FUJIFILM Cellular Dynamics, Inc. (FCDI), human GABAergic enriched neurons derived from induced pluripotent stem (iPS) cells, with measurements taken at 50.33 hours after chemical dosing in a microplate: 96-well plate.CCTE_Mundy_HCI_iCellGABA_NOG_NeuriteCount is one of four components of the CCTE_Mundy_HCI_iCellGABA_NOG assay. It measures neurite outgrowth related to number of neurites using High Content Imaging of fluorescently labelled markers.Data from the assay component CCTE_Mundy_HCI_iCellGABA_NOG_NeuriteCount was analyzed at the endpoint CCTE_Mundy_HCI_iCellGABA_NOG_NeuriteCount in the positive analysis fitting direction relative to DMSO as the negative control and baseline of activity. Using a type of morphology reporter, loss-of-signal activity can be used to understand developmental effects.
# Exposure starts 2 hours post-plating by adding 10 ul of the working solution to 90 ul of media in the wells for a 1/10 dilution. Forty-eight hours after chemical treatment cells are fixed by direct addition of 100 ul of warm (37C) Dulbecco's phosphate buffered saline (DPBS) fixative solution containing 8% paraformaldehyde, 8% sucrose, and 0.1% of 3 mg/ml Hoechst 33342 into each well. Primary antibodies are prepared by dilution in Immunocytochemical Staining Buffer (ISB), 10X Dulbecco's PBS, 0.1% Saponin, 5% Bovine Serum Albumin, 0.5% NaN3 (Sodium Azide) and betaIII-tubulin (rabbit anti-betaIII-tubulin, 1:800) followed by Alexa Fluor-488 secondary (1:500) to label neuronal cell bodies and neurites. A Cellomics ArrayScan VTi HCS Reader is used for automated image acquisition and analysis of neurite outgrowth.
SMILES,outcome,AC50
CCOC(=O)CC(SP(=O)(OC)OC)C(=O)OCC (centres undefined),inactive,
CCCCSP(=O)(SCCCC)SCCCC,,65.2 µM (active)
CCOP(=S)(OCC)OC(Cl)C(Cl)(Cl)Cl (centres undefined),,29.7 µM (active)
CCOP(=S)(OCC)Oc1cc(C)nc(C(C)C)n1,,76.5 µM (active)
CCOP(=S)(OCC)SCSC(C)(C)C,,81.4 µM (active)
COP(=O)(OC)OC=C(Cl)Cl,inactive,
CCCSP(=O)(OCC)Oc1ccc(Br)cc1Cl (centres undefined),inactive,
CNC(=O)CSP(=S)(OC)OC,inactive,
COP(=O)(OC)OC(Br)C(Cl)(Cl)Br (centres undefined),,16.1 µM (active)
COP(N)(=O)SC (centres undefined),inactive,
CCN(CC)c1nc(C)cc(OP(=S)(OC)OC)n1,,89.1 µM (active)
COP(=O)(OC)O/C(C)=C/C(=O)N(C)C,inactive,
CCOP(=O)(OCC)Oc1nc(Cl)c(Cl)cc1Cl,inactive,
CCOP(=O)(SC(C)CC)N1CCSC1=O (centres undefined),inactive,
CCOP(=S)(OCC)Oc1nc(Cl)c(Cl)cc1Cl,,30.1 µM (active)
COP(=S)(OC)SCN1C(=O)c2ccccc2C1=O,,74.2 µM (active)
CCOP(=S)(OCC)SCSCC,inactive,
COP(=O)(NC(C)=O)SC (centres undefined),inactive,
COP(=O)(OC)C(O)C(Cl)(Cl)Cl (centres undefined),inactive,
CCOP(=S)(Oc1cnc(C(C)(C)C)nc1)OC(C)C (centres undefined),inactive,
CCOP(=S)(OCC)Oc1ccc2c(C)c(Cl)c(=O)oc2c1,,71.2 µM (active)
CNC(=O)CSP(=O)(OC)OC,inactive,
CCOC(=O)CC(SP(=S)(OC)OC)C(=O)OCC (centres undefined),,74.1 µM (active)
COP(=O)(OC)O/C(=C\Cl)c1cc(Cl)c(Cl)cc1Cl,,66.5 µM (active)
